The source of these data is PubChem BioAssay (NCI).

About 83,000 compounds went through this panel and 20% of them were active in at least one assay; those are over-represented in the sample as a whole.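 Cells were grown in 96-well plates and exposed to the test compound at a single concentration for 48 hours; results are reported as percent growth, with values below 10 considered active.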 Values without a mark were called inactive. Calls of active or inactive are those of the source.

Experiment in all cases: NCI-60 one-dose screen, 48 h (100 = growth as untreated, 0 = no growth, -100 = all killed)
Holding throughout (conditions): 10 µM unless noted

The subject of test [1] is NCI-H23 lung.
Test [2] has as its system NCI-H226 lung.
Test [3] concerns NCI-H322M lung.
In test [4] the test system is HOP-62 NSCLC.
Test [5] relates to NCI-H460 lung.
Test [6] deals with HOP-92 NSCLC.
For test [7], the system named is NCI-H522 lung.
Test [8] relates to A549/ATCC NSCLC.
Test [9] has as its system 786-0 renal.
Test [10] has as its system COLO 205 colon.
For test [11], the system named is DU-145 prostate.
The subject of test [12] is K-562 leukemia.
For test [13], the system named is MALME-3M melanoma.
In test [14] the test system is MDA-MB-231 breast.
Test [15] deals with RXF 393 renal.
Test [16] relates to SF-268 CNS.
The test system of test [17] is SF-295 CNS.
Test [18] concerns SF-539 CNS.
In test [19] the test system is UACC-257 melanoma.
Test [20] concerns M14 melanoma.

As to `Nc1n[nH]c2cccc(C#Cc3cccc(C(=O)Nc4ccc(Cl)c(C(F)(F)F)c4)c3)c12`, the growth is 59.1% in test [1]; 36% in test [2]; 77% in test [3]; 67.5% in test [4]; 64.3% in test [5]; 20.1% in test [6]. For the same molecule, the growth in [7] was 30.9%; in [8], 71.3%; in test [9], 76.6%; in test [10] it was 29.3%; in test [11], 83.6%; in test [12], 6.22% (active). For the same molecule, the growth in test [13] was 14.9%; in [14], 40.4%; in [15] it was 66.9%; in [16], 61.7%; in [17], 66.6%; in test [18], 33.5%. Besides, the figures for the growth in [19] and in test [20] were 48.2% and 23%, respectively.
With `CCc1ccc(Cc2cnc(NC(=O)c3cc(C)oc3C)s2)cc1`, the growth is 52.8% in test [1]; 66.3% in test [2]; 56.8% in test [3]; 56.9% in test [4]; 18.6% in test [5]; 45% in test [6]. In addition, the growth in test [7] is 19.6%; in [8], 34.7%; in test [9], 41.2%; in test [10], 48.6%; in test [11], 60.2%; in test [12] it was 14.6%. In addition, the growth is 56% in test [13]; 57.8% in [14]; 15.4% in test [15]; 48.6% in test [16]; 31.8% in [17]; 31.2% in test [18]. Further, the results for the growth in test [19] and in [20] were 52.1% and 21.4%, respectively.
With `COc1cc2c(c(OC)c1OC)CCC(c1cccc(C(=O)Nc3ccc([N+](=O)[O-])cc3)c1)O2` (stereo not given), the growth in test [1] was 47.2%; in test [2], 48.3%; in [3], 68.3%; in test [4], 76.7%; in test [5], 58.8%; in [6] it was 42.6%. In addition, the growth in test [7] is 49.6%; in [8], 55.2%; in test [9], 70.1%; in test [10] it was 73.2%; in [11] it was 57%; in [12], 21.8%. For the same molecule, the growth in test [13] is 68.3%; in test [14] it was 37.1%; in test [15] it was 69.8%; in test [16], 59.3%; in [17] it was 39.8%; in test [18], 76.2%. Besides, the growth in test [19] is 50.9%; in [20] it was 30.7%.
For the molecule `O=C(/C=C/c1cccc([N+](=O)[O-])c1)c1ccc(Nc2nc(Nc3ccc(F)cc3)nc(Nc3ccc(Cl)cc3)n2)cc1`, the growth was 81.4% in test [1]; 87.2% in [2]; 87.6% in test [3]; 151% in test [4]; 91.9% in [5]; 50.9% in test [6]. Besides, the growth is 82.8% in [7]; 83% in test [8]; 99.4% in test [9]; 91.2% in test [10]; 106% in [11]; 70% in test [12]. In addition, the growth was 105% in test [13]; 92.2% in [14]; 3.04% (active) in [15]; 93.8% in test [16]; 84.8% in test [17]; 106% in test [18]. Moreover, the growth in test [19] is 100%; in [20] it was 92.5%.
For `CNC(=O)c1cc(Oc2ccc3nc(NC(=O)NC(C)C)sc3c2)ccn1`, the growth was 87.5% in test [1]; 79.2% in test [2]; 95.2% in test [3]; 75.6% in [4]; 86.8% in test [5]; 63.3% in test [6]. Further, the growth in test [7] is 59.3%; in test [8], 64.3%; in test [9], 80.3%; in test [10], 78.8%; in test [11] it was 98.8%; in test [12] it was 7.14% (active). For the same molecule, the growth in [13] is 86.2%; in test [14], 79.5%; in [15], 95.4%; in test [16], 89.8%; in test [17] it was 77.5%; in test [18], 76.9%. Moreover, the growth in test [19] was 73.7%; in test [20], 50.5%.
Take `COc1ccc(C2=C/C(=C\c3ccccc3O)C(=O)N2Cc2ccccc2)cc1`: the growth in test [1] is 85.9%; in test [2], 94.9%; in test [3] it was 77.8%; in [4] it was 89.7%; in [5], 90%; in test [6] it was 64.6%. In addition, the growth in test [7] is 51.3%; in test [8] it was 74%; in test [9] it was 90%; in [10], 102%; in test [11] it was 96.2%; in test [12] it was 51.1%. Further, the growth was 63.4% in test [13]; 93.7% in [14]; 76.2% in [15]; 86.5% in test [16]; 94% in test [17]; 101% in [18]. For the same molecule, the results for the growth in test [19] and in test [20] were 71.7% and 50.5%, respectively.
`C[C@@H]1N=C(c2ccc(Cl)cc2Cl)Nc2nc3ccccn3c2C1=O`: the growth in test [1] was 61.4%; in [2] it was 75.7%; in [3] it was 63.7%; in test [4], 52.6%; in [5], 18.7%; in test [6] it was 55.9%. For the same molecule, the growth in test [7] was 28.9%; in test [8], 40.6%; in test [9] it was 73.2%; in [10] it was 22.3%; in [11], 64.8%; in [12], 23.6%. Moreover, the growth in test [13] is 43.7%; in test [14], 64.6%; in [15], 80.2%; in [16] it was 58.9%; in test [17] it was 14.5%; in test [18] it was 53%. Also, the growth in test [19] was 52.4%; in test [20], 31.1%.
